PRMT1 FP inh = blocks human protein arginine methyltransferase 1; Q99873; recombinant PRMT1, activity-based probe fluorescence polarization; inhibition, % at 2.79 µM; hit rate 1.3% among 370,000; AID 652257;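 active = inhibition above about 21% made by adding two undisclosed values, limit read from the data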
LEDGF integ inh = blocks HIV-1 LEDGF/p75-dependent DNA integration | TR-FRET IN-LEDGF/p75 DNA integration, Eu/Cy5 | AID 743269 | hit rate 0.64% among 370,000 | inhibition, % at 3.7 µM;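 active = inhibition above the screen-wide mean plus 3 SD, cut at about 13% in these data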;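 note: signal is the Cy5 over europium emission ratio at 671 and 618 nm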
ABHD5 PLIN5 PPI = blocks binding of human ABHD5 to perilipin-5 | AID 602281 | Split G. princeps luciferase complementation, luminescence, 4 h | hit rate 0.78% among 360,000 | inhibition, % at 4 µM;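 active = inhibition above the mean inhibition across every tested compound plus 3 SD, cut at about 22% in these data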
UHRF1 binding = human UHRF1 methylated DNA binding inhibitors | Q96T88 | UHRF1 binding to methylated oligo, TR-FRET | inhibition, % at 4.4 µM | hit rate 0.75% among 370,000 | AID 687016; in the data active = inhibition above about 21%;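 note: UHRF1 SRA domain binding a hemimethylated CpG hairpin DNA probe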
rCAG RNA binder = binds r(CAG) RNA repeats | AID 651821 | r(CAG) RNA repeat, TO-PRO-1 dye displacement fluorescence | inhibition, % at 3 µM | hit rate 1.3% among 370,000;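 active = inhibition above the plate cutoff, the mean of all test compounds on that plate plus 3 SD, cut at about 35% in these data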;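 note: higher means more dye released from RNA so lower well fluorescence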
MBD2 DNA inh = MBD2-methylated oligo binding inhibition; hit rate 0.31% among 370,000; Q9UBB5; TR-FRET, MBD2 binding to methylated oligonucleotide; inhibition, % at 4.4 µM; in the data active = inhibition above about 13%
Target sequence (Q9UBB5 whole entry, looked up): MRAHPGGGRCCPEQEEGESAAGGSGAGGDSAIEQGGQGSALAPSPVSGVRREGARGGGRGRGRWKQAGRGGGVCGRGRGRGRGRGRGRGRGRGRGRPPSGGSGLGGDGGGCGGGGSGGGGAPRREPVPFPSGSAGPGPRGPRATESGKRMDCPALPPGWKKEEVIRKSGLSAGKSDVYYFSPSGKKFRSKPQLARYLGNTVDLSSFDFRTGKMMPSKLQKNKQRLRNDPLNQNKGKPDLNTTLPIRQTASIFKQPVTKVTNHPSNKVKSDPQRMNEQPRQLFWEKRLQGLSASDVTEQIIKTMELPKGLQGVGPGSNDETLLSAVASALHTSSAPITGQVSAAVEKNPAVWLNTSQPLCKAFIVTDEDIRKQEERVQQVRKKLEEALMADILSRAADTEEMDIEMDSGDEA
Hits are given with their value; i = inactive; nt = not tested or not shown; ! = not confirmed by another sample. Hits are enriched below; roughly 4.1% of the tested compounds scored in any of these assays.

SMILES	PRMT1 FP inh	LEDGF integ inh	ABHD5 PLIN5 PPI	UHRF1 binding	rCAG RNA binder	MBD2 DNA inh
O=C(Nc1ccc2ccccc2c1)NC1CCCCN(Cc2cccc(Cl)c2)C1=O (configuration not stated)	i	i	nt	i	i	i
Cc1ccc(C(=O)CCC(=O)N2CCC(C(N)=O)CC2)cc1	i	i	i	29.1	i	i
COC(=O)c1n[nH]nc1-c1ccccc1	i	i	i	21.9	i	i
COc1ccccc1-c1ccc(SCc2cccc(F)c2)nn1	i	i	i	58	i	i
COc1cc(O)c(CCC(=O)c2ccc(OC)c(OC)c2)c(OC)c1	i	i	i	63.5	i	i
Cc1ccc(C)c(/C=N/n2cc(-c3ccccc3)[nH]c2=S)c1	24	i	i	i	i	i
COC(=O)c1ccc2nc(-c3cccc(Cl)c3)c(Cc3ccccc3C(F)(F)F)n2c1	i	i	nt	22	i	i
COc1cc(/C=C/C(=O)c2ccc(NS(=O)(=O)c3ccc(C)cc3)cc2)ccc1OC(F)F	i	i	22	i	i	i
CCn1c2ccccc2c2cc(C=NNC(=O)c3cc(-c4ccc(OC)cc4)n[nH]3)ccc21	i	i	nt	i	i	i
CCCc1nc2c(C)cc(Br)cn2c1Cc1cccc(Cl)c1	i	i	nt	24	i	i
CCCCCCCCN1C(=O)[C@@H](CC(=O)NCCCC)C[C@@]2(C(=O)OC)C1=C[C@H](COCc1ccccc1)O[C@@H]2C	i	i	nt	i	i	i
COc1cccc(-c2ccc3c(c2)[C@@H]2C[C@H]4[C@@H](CN2CC3)[C@H](C)ON4C)c1	i	i	nt	i	i	i
CCC(=O)N(C1=C(NC)C(=O)c2ccccc2C1=O)C(C)C	i	i	i	i	i	i
C/C(=N\Nc1ccc(C(=O)O)cc1)c1ccc(Br)cc1	i	i	i	21.7	i	i
CCN1CCN(Cc2ccc(NC(=O)c3cc(NC(=O)C(=O)c4c[nH]c5ccccc45)cc(OC)c3)cc2C(F)(F)F)CC1	i	i	22!	i	i	i
CCOC(=O)c1c(-c2ccccc2)csc1NC(=O)CSc1nnc(C)s1	i	i	i	i	i	i
C#CCn1c2ccccc2c2nc3ccccc3nc21	i	i	i	23.1	i	i
NC(=O)C1CCN(c2nc(-c3ccc(N)cc3)cs2)CC1	i	i	nt	i	nt	i
Cc1ccc(S(=O)(=O)CS(=O)(=O)c2ccc(C)cc2)cc1	i	i	i	i	i	i
COc1ccc2ccccc2c1C1CC(=O)N2CN(C3CCCCC3)CSC2=C1C#N (configuration not stated)	i	i	i	i	39	i
N=c1c(C(=O)NCc2ccc(F)cc2)cc2c(=O)n3ccccc3nc2n1CC1CCCO1 (configuration not stated)	i	i	i	i	i	i
N#Cc1ccc(-c2nc3ccc(Br)cn3c2Cc2cccc(Cl)c2)cc1	i	i	i	i	i	i
CC(C=NN=C1C(=O)Nc2ccccc21)=Cc1ccccc1	i	i	nt	i	i	i
COC(=O)c1ccc2nc(-c3ccccc3)c(Cc3ccccc3)n2c1	i	i	nt	i	i	i
COC(=O)[C@]12C[C@H](CC(=O)N3CCN(C(=O)C4CC4)CC3)C(=O)N(Cc3cccc4ccccc34)C1=C[C@H](C(C)(C)C)O[C@@H]2C	i	i	nt	i	i	i
SMILES	PRMT1 FP inh	LEDGF integ inh	ABHD5 PLIN5 PPI	UHRF1 binding	rCAG RNA binder	MBD2 DNA inh
CCOC(=O)N1CCN(C(=O)CCNS(=O)(=O)c2ccccc2)CC1	i	i	i	21.6	i	i
C#Cc1ccc(NC(=O)C2(C)CCN2C(=O)C/C=C/c2ccccc2)cc1 (configuration not stated)	i	i	i	i	i	i
OCCCCNCc1cc(Br)ccc1OCc1ccccc1	i	i	i	29	i	i
COc1ccc(NC(=O)CSc2n[nH]c(=O)n2C2CC2)cc1Cl	i	i	i	i	i	i
CCN(CC)S(=O)(=O)c1ccc(N2CCOCC2)c(NC(=O)c2ccccc2)c1	i	i	i	i	i	i
CCN(CC)C(=O)O[C@H]1CC[C@@]23CCCN2C(=O)CCC[C@H]3[C@H]1C	i	i	nt	i	nt	i
CC(C)C[C@@H](CNCC(=O)[C@H](CC(C)C)NC(=O)c1[nH]cnc1C(=O)N[C@@H](C)CN)NC(=O)c1nc[nH]c1C(=O)N[C@@H](C)C(=O)O	i	i	i	23	i	i
O=C(NCc1ccccc1)[C@@H]1CCCN1C(=O)[C@H]1CCCN1C(=O)N1CCCCC1	i	i	nt	i	i	i
CSCC(=O)Nc1cc(C)on1	i	i	i	i	i	i
O=C(NC1CCCCN(Cc2cccc(Cl)c2)C1=O)c1ccccc1 (configuration not stated)	i	i	nt	i	i	i
COc1ccc2c(c1OC)CN(C)CCc1cc3c(cc1C(=O)C2)OCO3	i	i	i	21	i	i
CC(=O)c1cc(-c2ccccc2)n(CC(=O)NCc2ccc(F)cc2)c1C	i	i	nt	i	i	i
COc1ccc(/C=C/c2nc(-c3ccccc3O)n[nH]2)cc1OC	i	i	i	i	47.9	i
CN(Cc1ccc(Cl)c(Cl)c1)C(=O)C1CSC2(C)CCC(=O)N12 (configuration not stated)	i	i	i	28	i	i
Fc1ccccc1/C=N/n1cc(-c2ccccc2)[nH]c1=S	24	i	i	i	i	i
Cc1[nH]c(=O)c(C(=O)/C=C/c2ccccc2F)c2c1CCCC2	i	i	50.9	i	i	i
CN(Cc1ccccc1)c1nc(-c2cccc([N+](=O)[O-])c2)nc2ccccc12	i	i	i	23.1	i	i
CCCc1nc2c(C)cc(Br)cn2c1Cc1ccccc1OC	i	i	nt	22	i	i
COc1ccc(NC(=O)C(c2ccncc2)n2c(=O)c(-c3ccco3)nc3ccccc32)cc1 (configuration not stated)	i	i	i	i	i	i
CC(c1ccccc1)n1cc(C(=O)NCCCN2CCCC2)nn1 (configuration not stated)	i	i	nt	i	i	i
CN(CCO)c1ccc(C=NNc2ccc([N+](=O)[O-])cc2S(=O)(=O)Nc2ccccc2C(=O)O)cc1	i	i	i	i	90.8	i
CCOC(=O)c1cnc2c(C(=O)OC)cccc2c1NCc1ccco1	21.8	i	i	i	i	i
COc1ccc(N2C(=O)N3[C@H](c4ccc(Cl)cc4)[C@@H]4C(=O)N(C5CCCCC5)C(=O)[C@@H]4[C@]3(C)C2=O)cc1	i	i	i	22	i	i
O=C(CN1CCOCC1)Nc1nc2ccc(Br)cc2s1	39	i	i	i	i	i
COc1ccc(-n2c(SCC(=O)Nc3ccc(Oc4ccccc4)cc3)nnc2-c2ccco2)cc1	i	i	nt	i	i	i
Cc1cc2c(=O)n(Cc3ccco3)c(SCC(=O)N3CCCc4ccccc43)nc2s1	i	i	i	i	i	i
CC1(C)CC(=O)C2=C(C1)N(CC1CCCO1)C(=O)NC2(C(F)(F)F)C(F)(F)F (configuration not stated)	i	i	i	23	i	i
CCOC(=O)C1(Cc2ccccc2)CCN(Cc2ccc(C(F)(F)F)cc2)CC1	i	i	nt	i	i	i
COC(=O)C1CSC(C(=O)OC)N1C(=O)Nc1ccccc1 (configuration not stated)	24	i	i	i	i	i

Screening data from PubChem BioAssay.
